“And” between values parts separate entries of the source, which are not always exact repeats. Identical values can stand only once. The source made the active and inactive calls. Unless noted, how the calls were made is not given here.
Key:
[1] = tested on: Wnt5a (protein binding on small-molecule microarray); assay: small molecules binding Wnt5a protein – biophysical, small-molecule microarray, 635/667 nm fluorescence, primary screen (AID 1142); conditions: 635 nm fluorescence, higher = more signal;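 further: fluorescence read at 667 nm with signal to noise per printed feature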
[2] = ATP-based viability of Huh7 replicon cells – cell-based, CellTiter-Glo luminescence, basal, 48 h, cytotoxicity control for HCV replication inhibitor project, primary screen (AID 1143); conditions: higher = more signal, called active from +8 up or from −8 down;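 further: Huh7 hepatoma cells carrying a hepatitis C replication reporter with no stimulus; test concentration not given here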
[3] = Pseudomonas biofilm growth suppression – PAO1 strain, BacTiter-Glo luminescence, LB-PBS, primary screen (AID 1144); conditions: P. aeruginosa PAO1 biofilm, 12 h, higher = more signal
[4] = basal CRE-LacZ reporter activity in PC12 – cell-based, unstimulated, primary screen (AID 1145); conditions: no forskolin, luminescence, 4.5 h, higher = more signal, called active from +8 up or from −8 down
[5] = forskolin-driven CRE-LacZ activity in PC12 – cell-based, CRE-LacZ reporter, forskolin-stimulated, primary screen (AID 1146); conditions: luminescence, 4.5 h, higher = more signal, called active from +8 up or from −8 down;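 further: PC12 cells with 6xCRE LacZ reporter stimulated by forskolin 10 µM; beta-galactosidase reporter signal reflecting CREB driven transcription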
[6] = molecular target: Streptavidin (Streptomyces avidinii) (UniProt P22629); assay: compounds binding control protein streptavidin – biophysical, small-molecule microarray, 635/667 nm fluorescence, artefact control for SMM compound annotation, primary screen (AID 1147); conditions: higher = more signal;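 further: signal reflects streptavidin binding to arrayed compounds as a control protein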
Streptavidin (Streptomyces avidinii), sequence (P22629 whole entry, looked up): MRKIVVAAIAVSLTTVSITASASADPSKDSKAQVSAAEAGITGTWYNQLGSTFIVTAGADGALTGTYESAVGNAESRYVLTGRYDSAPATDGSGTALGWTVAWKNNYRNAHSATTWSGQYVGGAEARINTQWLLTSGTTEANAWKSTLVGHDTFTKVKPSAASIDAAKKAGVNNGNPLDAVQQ

[7] = probe aInhba binding on compound microarray – biochemical, small-molecule microarray, 635/667 nm fluorescence, primary screen (AID 1148); conditions: higher = more signal;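 further: score merges 667nm spot fluorescence with signal-to-noise for antibody binding to printed compounds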
[8] = molecular target: Torsin-1A (Homo sapiens) (UniProt O14656); assay: TOR1A wild-type binding on microarray – cell lysate, small-molecule microarray, lysate, 635/667 nm, primary screen (AID 1149); conditions: COS7 hTOR1A-WT lysate, 635 nm fluorescence, higher = more signal
Torsin-1A (Homo sapiens), sequence (O14656 whole entry, looked up): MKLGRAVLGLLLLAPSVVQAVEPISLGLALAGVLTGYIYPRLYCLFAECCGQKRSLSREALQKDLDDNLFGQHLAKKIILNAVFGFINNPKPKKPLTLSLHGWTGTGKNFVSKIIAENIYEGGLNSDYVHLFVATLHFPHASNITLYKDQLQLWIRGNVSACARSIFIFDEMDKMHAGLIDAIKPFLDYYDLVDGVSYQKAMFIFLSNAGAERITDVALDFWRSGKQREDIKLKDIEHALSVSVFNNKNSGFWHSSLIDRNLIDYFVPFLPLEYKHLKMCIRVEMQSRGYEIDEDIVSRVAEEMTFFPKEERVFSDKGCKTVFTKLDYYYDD

[9] = molecular target: Torsin-1A (Homo sapiens) (UniProt O14656); assay: torsin A mutant lysate binding on microarrays – cell lysate, small-molecule microarray, COS7 lysate, 635/667 nm fluorescence, primary screen (AID 1150); conditions: COS7 hTOR1A mutant lysate, 635 nm fluorescence, higher = more signal;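 further: score pools 667 nm emission and signal to noise measuring lysate protein binding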
[10] = tested on: Sonic hedgehog protein (Shh); assay: Sonic hedgehog microarray binding compounds – biochemical, small-molecule microarray, 635/667 nm fluorescence, primary screen (AID 1151); conditions: 635 nm fluorescence, higher = more signal;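 further: Shh protein binding to compounds spotted on small-molecule microarray slides; score combines spot fluorescence intensity with signal-to-noise across triplicate slides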
[11] = optical density shifts of acrAB sulA E. coli – strain DRC41, OD650, 48 h, E. coli filamentation inducer project, primary screen (AID 1152); conditions: higher = more signal, called active from +8 up or from −8 down;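 further: E. coli MC1000 strain DRC41 lacking acrAB efflux pump and sulA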
[12] = probe aLefty1 binding on compound microarray – biochemical, small-molecule microarray, 635/667 nm fluorescence, primary screen (AID 1153); conditions: higher = more signal;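 further: score merges spot fluorescence with signal-to-noise ratio from the scanned slide images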
[13] = plasmodial surface anion channel blockers, osmotic lysis – cell-based, P. falciparum Indochina, OD700, 1 h, primary screen (AID 1154); conditions: P. falciparum Indochina infected RBC osmotic lysis, higher = more signal, called active from +8 up or from −8 down
[14] = plasmodial surface anion channel blockers, osmotic lysis – cell-based, P. falciparum Indochina, OD700, 2 h, primary screen (AID 1155);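 further: lysis reports solute entry through the parasite surface anion channel PSAC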; conditions: P. falciparum Indochina infected erythrocytes, higher = more signal, called active from +8 up or from −8 down
[15] = changes in parasitized red cell lysis, either direction – P. falciparum Indochina, OD700, 3 h, PSAC antagonist project, primary screen (AID 1156); conditions: P. falciparum-infected erythrocytes, osmotic lysis, higher = more signal, called active from +8 up or from −8 down
[16] = plasmodial surface anion channel blockers, osmotic lysis – cell-based, P. falciparum Indochina, OD700, 18 h, primary screen (AID 1157); conditions: P. falciparum Indochina infected erythrocytes, osmotic lysis OD700, 18 h; higher = more signal, called active from +8 up or from −8 down
[17] = S6 kinase pathway phospho-S6 level changes – cell-based, A549, cytoblot, luminescence, serum-stimulated, primary screen (AID 1158); conditions: 5 h, higher = more signal;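 further: serum-stimulated A549 lung adenocarcinoma cells; signal is phosphorylated S6 detected by cytoblot immunostaining with HRP secondary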
[18] = molecular target: NADPH oxidase 2 (Homo sapiens) (UniProt P04839); assay: compounds shifting NOX2 Amplex Red fluorescence – cell-based, HEK293-NOX2, PMA-stimulated, NOX inhibitor project, primary screen (AID 1159); conditions: 45 min, higher = more signal, called active from +8 up or from −8 down; further: test concentration not given here
NADPH oxidase 2 (Homo sapiens), sequence (P04839 whole entry, looked up): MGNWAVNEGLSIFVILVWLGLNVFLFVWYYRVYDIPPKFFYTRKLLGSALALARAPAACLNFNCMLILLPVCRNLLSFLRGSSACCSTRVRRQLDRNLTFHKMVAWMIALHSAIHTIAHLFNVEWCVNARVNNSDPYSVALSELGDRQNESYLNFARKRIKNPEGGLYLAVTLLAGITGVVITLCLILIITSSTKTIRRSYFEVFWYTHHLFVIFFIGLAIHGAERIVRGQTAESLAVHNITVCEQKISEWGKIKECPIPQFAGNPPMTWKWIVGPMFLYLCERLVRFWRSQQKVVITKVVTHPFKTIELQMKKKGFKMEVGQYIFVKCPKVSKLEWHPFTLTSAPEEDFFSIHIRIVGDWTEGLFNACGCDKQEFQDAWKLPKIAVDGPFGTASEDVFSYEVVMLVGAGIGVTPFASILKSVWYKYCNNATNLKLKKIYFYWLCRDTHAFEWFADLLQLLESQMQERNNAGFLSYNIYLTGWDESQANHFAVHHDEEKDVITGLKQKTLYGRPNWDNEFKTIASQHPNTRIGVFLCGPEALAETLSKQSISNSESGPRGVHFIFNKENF

[19] = molecular target: NADPH oxidase 4 (Homo sapiens) (UniProt Q9NPH5); assay: compounds shifting NOX4 Amplex Red fluorescence – cell-based, HEK293-NOX4, tetracycline-induced, NOX inhibitor project, primary screen (AID 1160); conditions: HEK293-NOX4, Amplex Red H2O2 fluorescence, 45 min; higher = more signal, called active from +8 up or from −8 down
NADPH oxidase 4 (Homo sapiens), sequence (Q9NPH5 whole entry, looked up): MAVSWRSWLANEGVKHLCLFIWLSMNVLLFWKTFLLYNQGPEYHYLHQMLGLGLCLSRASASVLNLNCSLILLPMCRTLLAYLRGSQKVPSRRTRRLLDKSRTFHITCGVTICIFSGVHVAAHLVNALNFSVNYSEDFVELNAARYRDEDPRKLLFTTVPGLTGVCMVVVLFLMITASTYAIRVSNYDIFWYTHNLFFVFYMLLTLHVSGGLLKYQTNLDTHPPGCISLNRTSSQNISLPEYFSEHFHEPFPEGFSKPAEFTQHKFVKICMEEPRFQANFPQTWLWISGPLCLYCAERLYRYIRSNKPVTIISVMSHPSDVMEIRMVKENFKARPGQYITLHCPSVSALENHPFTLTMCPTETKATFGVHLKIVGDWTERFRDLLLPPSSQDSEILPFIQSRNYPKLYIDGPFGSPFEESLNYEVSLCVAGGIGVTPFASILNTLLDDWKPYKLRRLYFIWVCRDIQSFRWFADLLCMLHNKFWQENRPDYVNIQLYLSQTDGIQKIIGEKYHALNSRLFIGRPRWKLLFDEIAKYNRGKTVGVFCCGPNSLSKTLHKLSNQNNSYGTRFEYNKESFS

[20] = molecular target: NADPH oxidase 5 (Homo sapiens) (UniProt Q96PH1); assay: compounds shifting NOX5 Amplex Red fluorescence – cell-based, HEK293-NOX5, NOX inhibitor project, primary screen (AID 1161); conditions: HEK293-NOX5, ionomycin, 45 min, higher = more signal
NADPH oxidase 5 (Homo sapiens), sequence (Q96PH1 whole entry, looked up): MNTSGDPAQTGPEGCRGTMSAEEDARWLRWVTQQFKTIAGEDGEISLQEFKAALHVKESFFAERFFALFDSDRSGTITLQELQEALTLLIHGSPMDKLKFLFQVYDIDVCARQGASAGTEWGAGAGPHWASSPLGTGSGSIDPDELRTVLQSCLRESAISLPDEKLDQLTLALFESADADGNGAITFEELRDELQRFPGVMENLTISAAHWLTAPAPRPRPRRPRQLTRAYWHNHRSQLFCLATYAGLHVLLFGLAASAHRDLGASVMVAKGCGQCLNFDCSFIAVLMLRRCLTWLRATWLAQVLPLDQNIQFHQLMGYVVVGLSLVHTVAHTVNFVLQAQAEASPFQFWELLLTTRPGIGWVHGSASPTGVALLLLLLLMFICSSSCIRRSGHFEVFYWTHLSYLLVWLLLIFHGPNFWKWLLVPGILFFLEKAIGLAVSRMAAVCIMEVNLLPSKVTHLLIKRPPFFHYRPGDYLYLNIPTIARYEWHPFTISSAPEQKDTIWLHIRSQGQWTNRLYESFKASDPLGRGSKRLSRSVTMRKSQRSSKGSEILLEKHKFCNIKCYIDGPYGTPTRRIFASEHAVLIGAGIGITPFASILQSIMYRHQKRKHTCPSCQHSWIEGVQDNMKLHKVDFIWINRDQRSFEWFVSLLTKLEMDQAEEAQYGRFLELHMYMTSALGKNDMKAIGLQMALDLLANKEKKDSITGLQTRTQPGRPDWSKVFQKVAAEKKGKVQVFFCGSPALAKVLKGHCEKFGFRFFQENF

C=CC[C@H](O)c1ccc(OCCO)cc1
composite z-score [1]: -0.0223 and -0.614 | z-score [2]: -1.36 (inactive) and -0.878 (inactive) | z-score [3]: -0.809 (inactive) and -0.0923 (inactive) | z-score [4]: -0.925 (inactive) and 0.18 (inactive) | z-score [5]: -0.506 (inactive) and -0.0908 (inactive) | composite z-score [6]: -0.893 and -1.41 | composite z-score [7]: -0.0371 and -0.497 | composite z-score [8]: -0.646 and -1.69 | composite z-score [9]: -0.0897 and -1.66 | composite z-score [10]: -0.125 and 0.891 | z-score [11]: -0.349 (inactive) and -0.895 (inactive) | composite z-score [12]: -0.017 and -0.491 | z-score [13]: 0.965 (inactive) and 1.27 (inactive) | z-score [14]: 0.396 (inactive) and -0.262 (inactive) | z-score [15]: -0.0706 (inactive) and -0.94 (inactive) | z-score [16]: 0.475 (inactive) and 0.084 (inactive) | z-score [17]: 0.263 and 0.368 | z-score [18]: -0.317 (inactive) and -0.425 (inactive) | z-score [19]: -0.103 (inactive) and 0.574 (inactive) | z-score [20]: 0.811 and 0.51

COC(=O)C1=C(C)N(Cc2ccccc2)C2=C3C(=O)CCC[C@@H]3[C@@](O)(C(=O)OC)C(=O)N2[C@@H]1c1ccccc1
composite z-score [1]: -0.0849 and 0.288 | z-score [2]: -0.5 (inactive) and -1.53 (inactive) | z-score [3]: 0.311 (inactive) | z-score [4]: 1.65 (inactive) and 1.38 (inactive) | z-score [5]: 0.703 (inactive) and -1.7 (inactive) | composite z-score [6]: 0.14 and -0.503 | composite z-score [7]: 0.155 and -0.0762 | composite z-score [8]: 0.555 and -0.0343 | composite z-score [9]: 0.844 and 0.0578 | composite z-score [10]: 0.544 and 0.586 | z-score [11]: 0.941 (inactive) and 1.15 (inactive) | composite z-score [12]: -0.0275 and 0.106 | z-score [13]: -0.0542 (inactive) and 0.644 (inactive) | z-score [14]: 0.23 (inactive) and -0.736 (inactive) | z-score [15]: -0.689 (inactive) and 0.924 (inactive) | z-score [16]: 0.249 (inactive) and -0.767 (inactive) | z-score [17]: -0.0885 and 0.778 | z-score [18]: 1.08 (inactive) and -0.368 (inactive) | z-score [19]: -0.0562 (inactive) and 0.13 (inactive) | z-score [20]: -0.0435 and -0.704

CO[C@H]1COC(=O)CC=C[C@@H](C)COC(=O)[C@@H](OCc2ccccc2)C=C[C@@H]1C
composite z-score [1]: -0.134 | z-score [2]: -0.356 (inactive) | z-score [3]: 0.106 (inactive) | z-score [4]: 0.79 (inactive) | z-score [5]: -0.471 (inactive) | composite z-score [6]: 0.999 | composite z-score [7]: -0.3 | composite z-score [8]: 2.35 | composite z-score [9]: 2.28 | composite z-score [10]: 1.96 | z-score [11]: 1.08 (inactive) | composite z-score [12]: -0.334 | z-score [13]: 1 (inactive) | z-score [14]: -0.104 (inactive) | z-score [15]: 0.362 (inactive) | z-score [16]: -0.0412 (inactive) | z-score [17]: 0.21 | z-score [18]: 0.46 (inactive) | z-score [19]: 1.19 (inactive) | z-score [20]: 0.308

Source: PubChem BioAssay
